Measurements published in PubChem BioAssay (Tox21).
Where “and” joins values, the source holds several entries; their conditions need not be identical. Equal entries are not always repeated. Inconclusive results are not listed. Entries that show only a call come without a potency. Where a structure was tested more than once in an assay, its records may differ in their call. Calls of active or inactive are those of the source. Calls follow the shape of the full dose curve.

What follows are molecules tested against 5-hydroxytryptamine receptor 2A (Homo sapiens) (UniProt P28223) (assay: 5-hydroxytryptamine receptor 2A (HTR2A) small molecule antagonists, cell-based qHTS assay (AID 1963586; also: nearly all actives have a fitted effect of over 45% in size)). Conditions: HTR2A-CHO cells, DOI-induced calcium flux, fluorescence; series mostly up to 61.5 µM.
Source text: National Center for Advancing Translational Sciences [NCATS]
Division of Preclinical Innovation [DPI]
U.S. Environmental Protection Agency [EPA]
National Institutes of Environmental Health Sciences [NIEHS]
National Toxicology Program [NTP]
U.S. Food and Drug Administration [FDA]
The HTR2A receptor is a subtype of the 5-HT2 receptor that belongs to the serotonin receptor family and is a G protein-coupled receptor (GPCR). The HTR2A-CHO cell line stably expressing human 5-hydroxytryptamine receptor 2A (HTR2A) can be used for screening antagonists of interactions between 5-HT2 and its ligands. The HTR2A-CHO calcium flux assay is a homogeneous fluorescence-based assay for detecting the intracellular calcium level using FDSS kinetic plate reader system.
Tox21 Assay Protocol Summary:
HTR2A-CHO cells were dispensed at 2000 cells/3uL/well in 1536-well black-clear bottom plates using a Multidrop Dispenser. After the assay plates were incubated at a 37 C/5% CO2 incubator for 18 h, 3 uL of Dye Loading Buffer was transferred to the assay plate by a Flying Reagent Dispenser. The assay plates were incubated at 37 C for 1h. For antagonist mode, 23 nL of compounds dissolved in DMSO, positive controls or DMSO only was transferred to the assay plate by a pin tool. After 5 min incubation at room temperature, 1.5 uL of 4-Iodo-2,5-dimethoxy-alpha-methylbenzeneethanamine hydrochloride (DOI) at 4nM was added to each well. The fluorescence intensity in the plates was measured using FDSS 7000EX kinetic plate reader for 3 min at 1 sec intervals.
Potency is read from the fitted curve at half-maximal effect.

Sequence of 5-hydroxytryptamine receptor 2A (Homo sapiens) (P28223 whole entry, looked up): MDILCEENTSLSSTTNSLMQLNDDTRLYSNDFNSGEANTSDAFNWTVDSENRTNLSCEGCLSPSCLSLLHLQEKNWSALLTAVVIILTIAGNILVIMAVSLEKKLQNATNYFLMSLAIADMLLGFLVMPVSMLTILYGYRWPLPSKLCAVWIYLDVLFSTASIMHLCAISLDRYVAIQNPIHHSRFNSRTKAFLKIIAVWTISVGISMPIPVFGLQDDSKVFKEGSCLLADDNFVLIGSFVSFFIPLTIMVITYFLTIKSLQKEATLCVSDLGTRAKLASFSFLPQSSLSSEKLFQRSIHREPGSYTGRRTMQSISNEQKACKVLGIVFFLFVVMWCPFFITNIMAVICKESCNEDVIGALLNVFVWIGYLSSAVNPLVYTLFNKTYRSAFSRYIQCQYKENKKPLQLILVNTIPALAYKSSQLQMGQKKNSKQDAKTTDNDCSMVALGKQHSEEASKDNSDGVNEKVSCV

Row | Structure (SMILES) | Potency | activity, negative = inhibition
1 | NC(=O)CI | inactive | –
2 | O=CNC(N1CCN(C(NC=O)C(Cl)(Cl)Cl)CC1)C(Cl)(Cl)Cl (stereo not given) | inactive | –
3 | CNC(=O)CSP(=O)(OC)OC | inactive | –
4 | CC(Cc1ccc(OCC(=O)O)cc1)NCC(O)c1csc(C(F)(F)F)n1 (stereo not given) | inactive | –
5 | CC(C)(c1cc(Cl)c(O)c(Cl)c1)c1cc(Cl)c(O)c(Cl)c1 | inactive and 13.3 µM (active) | –
6 | Clc1cc(Cl)c(Cl)c(Cl)c1 | inactive | –
7 | CCOC(=O)[C@]1(c2ccccc2)Oc2ccccc2[C@@H]1N | inactive | –
8 | O=c1[nH]c2ccccc2o1 | inactive | –
9 | CC(=O)c1cc2c(cc1C)C(C)(C)C(C)CC2(C)C (stereo not given) | inactive | –
10 | COc1cc(C=O)cc2c1[C@H](COC(N)=O)[C@]1(OC(C)=O)ON2C[C@H]2[C@@H]1N2C(C)=O | inactive | –
11 | CCC(Cl)CCl (stereo not given) | inactive | –
12 | ClSC(Cl)(Cl)Cl | inactive | –
13 | COP(=O)(OC)O/C(=C\Cl)c1cc(Cl)c(Cl)cc1Cl | inactive | –
14 | CC(C)[C@H](C(=O)OC(C#N)c1cccc(Oc2ccccc2)c1)c1ccc(OC(F)F)cc1 (stereo not given in full) | inactive | –
15 | COc1ccc(C=O)cc1O | inactive | –
16 | CCC(C)Nc1c([N+](=O)[O-])cc(C(C)(C)C)cc1[N+](=O)[O-] (stereo not given) | inactive | –
17 | CC(=O)/C=C/c1ccc2c(c1)OCO2 | inactive | –
18 | C[C@]12CC[C@H]3[C@@H](CCC4=CC(=O)CC[C@@H]43)[C@@H]1CC[C@@H]2OC(=O)CCc1ccccc1 | inactive | –
19 | CC(=O)[O-].[Tl+] | inactive | –
20 | CO/N=C(\C(=O)OC)c1ccccc1CO/N=C(\C)c1cccc(C(F)(F)F)c1 | inactive | –

Row | Structure (SMILES) | Potency | activity, negative = inhibition
21 | CSC1=N[C@@](C)(c2ccccc2)C(=O)N1Nc1ccccc1 | inactive | –
22 | CN1C[C@@H](NS(=O)(=O)N(C)C)C[C@@H]2c3cccc4c3c(cn4C)C[C@H]21 | 130 nM (active) | –
23 | CCc1cc(OC)c(C[C@H](C)N)cc1OC | inactive | –
24 | CON(C)C(=O)Nc1ccc(Br)c(Cl)c1 | inactive | –
25 | O=C(Nc1ccc2[nH]ccc2c1)c1cc2cc(F)ccc2n1Cc1cccc(F)c1 | inactive | –
26 | COP(=S)(OC)Oc1c(Cl)cc(C)cc1Cl | inactive | –
27 | Fc1ccc(Oc2ccnc3cc(Cl)cc(Cl)c23)cc1 | inactive | –
28 | CNNC | inactive | –
29 | CCCCCCCCCCCCCN1CC(C)OC(C)C1 (stereo not given) | inactive | –
30 | CCCCn1cc[n+](C)c1.[Cl][Fe-]([Cl])([Cl])[Cl] | inactive | –
31 | CN[C@@H](C)[C@H](O)c1ccccc1 | inactive | –
32 | COP(=S)(OC)Oc1ccc(S(N)(=O)=O)cc1 | inactive | –
33 | COc1cccc2c1C(=O)c1c(O)c3c(c(O)c1C2=O)C[C@@](O)(C(=O)CO)CC3OC1CC(N2CCOC(OC)C2)C(O)C(C)O1 (stereo not given in full) | inactive | –
34 | Clc1ccc(-c2ccc(Cl)c(Cl)c2Cl)c(Cl)c1Cl | inactive | –
35 | Nc1c(Br)cc(Br)c2c1C(=O)c1ccccc1C2=O | – | 6.3% [at 12.7 µM] (inactive)
36 | Cn1sc(Cl)cc1=O | inactive | –
37 | BrCC1CO1 (stereo not given) | inactive | –
38 | CNC(C)Cc1ccc2c(c1)OCO2 (stereo not given) | 1030 nM (active) | –
39 | CC(C)=CC1C(C(=O)OC(C#N)c2cccc(Oc3ccccc3)c2)C1(C)C (stereo not given) | inactive | –
40 | CSSC | inactive | –
